# In the library only some 6.1% were active in any assay of this set; here they are far more common.
# TGFb inhibitor – blocks TGF-b signaling. HepG2 CAGA-GFP TGF-b/SMAD3 reporter, GFP fluorescence, 18 h; TGF-beta stimulated, 500 pg/mL final. Potency, µM (series often up to 46.1 µM), most hits filed as inhibitors. actives 1.2% (n = 410,000). AID 588855; also: nearly all actives have a fitted effect of over 65% in size
#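 Cell-based qHTS in HEPG2 carrying a CAGA-GFP Smad reporter; compounds added before 500 pg/mL final TGF-beta, 18 h incubation at 37 degrees C, GFP fluorescence quantified per cell by imaging cytometry.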
# S2 tox – viability counter-screen for ATXN expression inhibitors. S2 cells (HEK-293 line with an ATXN2-luciferase reporter) viability, CellTiter-Fluor protease fluorescence, 24 h. Potency, µM (series often up to 56.7 µM), actives largely listed as cytotoxic. actives 0.49% (n = 400,000). AID 651635; also: nearly all actives have a fitted effect of over 40% in size
# VP16 counter – inhibits Gal4-VP16 luciferase reporter, ROR gamma counter-screen; Drosophila S2 Gal4-VP16 UAS-luciferase, luminescence, 20 h; Potency, µM (highest dose often 53.6 µM), most hits filed as inhibitors; actives 3.5% (n = 310,000);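 also: Gal4-VP16 expression switched on by copper sulfate through the metallothionein promoter; nearly all actives have a fitted effect of over 50% in size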
# ATXN2 expr inh – inhibitors of ATXN2 expression | HEK-293 ATXN2-luciferase reporter, luminescence, 24 h | Potency, µM (series often up to 57 µM), usual class: inhibitors | actives 0.72% (n = 360,000) | AID 1745845; also: nearly all actives have a fitted effect of over 55% in size
#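 qHTS (up to 57 uM final) was run with 24 h compound exposure of reporter cells at 37 °C. Each well was multiplexed: SteadyGlo luminescence measured ATXN2-luciferase expression after a fluorogenic Gly-Phe-AFC viability readout (25 uM final).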
# HepG2 viability – HepG2 cytotoxicity, counter-screen for TGF-b inhibitors. HepG2 CAGA-GFP viability, ATP luminescence, 18 h. Potency, µM (doses to about 46.1 µM), most hits filed as cytotoxic. actives 0.76% (n = 410,000). AID 588856
#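 HepG2 CAGA-GFP cells (1000/well, DMEM with 1% FBS) received compound, then TGF-beta at 500 pg/mL final, and were incubated 18 hours at 37 degrees C. Viability was read by CellTiter-Glo luminescence. Media-only wells were set as complete cell-killing and DMSO as no toxicity.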
# RORgamma inh – inhibitors of mouse ROR gamma transcriptional activity | P51450 | Drosophila S2 Gal4-RORgamma UAS-luciferase reporter, 20 h | Potency, µM (top dose mostly 53.6 µM), usual class: inhibitors | actives 5.4% (n = 310,000) | AID 2551; also: nearly all actives have a fitted effect of over 60% in size
# Target sequence (P51450 whole entry, looked up, the tested form may be a part): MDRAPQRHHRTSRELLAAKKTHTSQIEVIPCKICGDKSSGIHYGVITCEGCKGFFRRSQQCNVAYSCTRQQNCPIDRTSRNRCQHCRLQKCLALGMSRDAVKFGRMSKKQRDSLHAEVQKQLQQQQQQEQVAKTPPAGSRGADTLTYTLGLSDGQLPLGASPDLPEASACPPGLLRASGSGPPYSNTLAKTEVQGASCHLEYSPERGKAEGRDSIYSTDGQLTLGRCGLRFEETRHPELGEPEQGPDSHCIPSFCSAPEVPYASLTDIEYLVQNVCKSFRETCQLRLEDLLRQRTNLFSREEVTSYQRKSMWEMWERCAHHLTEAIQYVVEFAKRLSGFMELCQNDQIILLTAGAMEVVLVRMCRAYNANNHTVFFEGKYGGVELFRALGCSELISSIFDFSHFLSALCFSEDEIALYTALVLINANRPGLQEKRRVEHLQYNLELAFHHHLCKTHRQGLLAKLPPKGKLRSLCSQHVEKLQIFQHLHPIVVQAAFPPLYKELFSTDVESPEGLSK
#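 Luciferase reporter read in Schneider cells carrying Gal4-RORγ (mouse) and UAS-Photinus luciferase; cells given compound 1 h before 700 uM copper sulfate induction, then incubated 20 h at ambient temperature.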
# A number is an active result; n = inactive; u = inconclusive; x = not tested or not shown; [ ] = dose if it differs, or a comment. Calls follow the shape of the dose curve; as a rule, active = well fitted curve in the direction sought with a large enough effect; inconclusive = small, poorly fitted or top-dose-only effect, or another doubt; inactive = no such curve, though single readings can be large; an effect the other way counts as inactive or inconclusive.
SMILES,TGFb inhibitor,S2 tox,VP16 counter,ATXN2 expr inh,HepG2 viability,RORgamma inh
Cc1ccc(-n2c(SCc3ccccc3C)nc3[nH]ncc3c2=O)cc1C,u,u,x,u,n,x
CON=C(C(=O)N[C@@H]1C(=O)N2C(C(=O)O)=C(Cn3ccc(=N)n3CCO)CS[C@H]12)c1csc(N)n1,x,x,x,n,x,x
COCOCCn1cc(CN2CCS(=O)(=O)N(Cc3ccc(-c4ccc(Cl)c(Cl)c4)cc3)C(C)C2=O)nn1 (configuration not stated),u,x,x,28µM,n,x
CC(=O)/C(N)=N/Nc1cccc(Cl)c1,u,n,n,n,n,n
COc1cccc(NC(=S)N/N=C2/CCCCc3ccccc32)c1,n,n,5µM,n,n,3.5µM
CCOc1ccc(NC(=O)Cn2c(=O)n(-c3cccc(OC)c3)c(=O)c3c4c(sc32)CCCC4)cc1,n,n,x,n,n,x
O=C(NC(=S)N1CCCCCC1)c1ccccc1,n,n,1.78µM,n,n,1.41µM
CCOc1ccc(NC(=O)CCCc2cc(-c3ccc(OCC)cc3)on2)cc1,n,u,1.26µM,u,n,0.126µM
CCN(CC)S(=O)(=O)c1ccc(NC(=S)NC(=O)C(C)C)cc1,n,u,u,n,n,13µM
CN(C)c1ccc(C(=O)Nc2nnc(-c3ccc(Cl)cc3)o2)cc1,n,u,0.501µM,u,n,0.501µM
Cn1nnnc1Sc1ncnc2scc(-c3ccc(Cl)cc3)c12,u,11µM,x,14µM,n,x
OC[C@H]1O[C@@H](Oc2cc(O)cc(C=Cc3ccc(O)cc3)c2)[C@H](O)[C@@H](O)[C@H]1O,x,x,x,n,x,x
Cc1onc(-c2ccccc2)c1C(=O)N/N=C(\N)COc1ccc(Cl)cc1,n,n,1.3µM,n,n,1µM
S=c1[nH]c(-c2ccccc2)cn1/N=C/c1cccs1,n,n,u,n,n,u
COc1cc(-c2ccno2)ccc1S(=O)(=O)N1CCN(c2ccc(C(C)=O)cc2)CC1,u,n,x,n,n,x
Cc1cc(C(=O)NCCN2Cc3ccccc3OC(c3ccccc3F)C2)no1 (configuration not stated),x,n,x,x,x,x
O=C(C=Cc1cccnc1)c1ccccc1,20µM,x,x,u,n,x
COCC(=O)Nc1ccc([N+](=O)[O-])cc1C,n,n,n,n,n,n
O=c1cc(-c2ccccc2)nc2cc(-c3ccc(Br)cc3)[nH]n12,n,n,n,n,n,n
COc1ccc(NC(=S)NCCC(c2ccccc2)c2ccccc2)c(OC)c1,u,n,3.16µM,n,n,3.98µM
COc1cc2oc(=O)c(CC(=O)N3CCCCC3)c(C)c2cc1OC,n,n,x,n,n,x
COc1ccc(CNC(=S)N2CCN(Cc3ccccc3)CC2)cc1,u,n,n,x,n,n
C/C=C/C(=O)C[C@H]1CC[C@@H](C)[C@@H](CCO)O1,x,x,n,x,x,n
Cc1ccccc1NC(=O)CSc1nc2ccccc2c(=O)n1C,n,n,11.2µM,n,n,u
CC(=O)OCC1O[C@@H](O[C@@H]2C[C@H]3C(C)(C)[C@H](OC(C)=O)CC[C@]3(C)[C@H]3CC[C@]45C[C@]4(CC[C@H]5[C@@H](C)C[C@@H](O)[C@H](O)C(C)(C)O)[C@@]32C)[C@H](O)[C@@H](O)[C@@H]1O (some centres not stated),x,x,3.16µM,x,x,0.891µM
SMILES,TGFb inhibitor,S2 tox,VP16 counter,ATXN2 expr inh,HepG2 viability,RORgamma inh
Cc1ccc(C)c(/C=N/n2cc(-c3ccccc3)[nH]c2=S)c1,u,n,u,n,n,0.28µM
O=C(NN=C1c2ccccc2-c2ccccc21)c1ccccc1Br,u,n,10µM,n,n,7.08µM
CCC(=O)Nc1cccc(NC(=S)NC(=O)c2ccc(Cl)cc2Cl)c1,n,n,u,n,n,u
COc1cccc(CN(C)C(=O)c2cccc(NC(=O)CC3SC(N4CCCCC4)=NC3=O)c2)c1OC (configuration not stated),n,n,x,n,n,x
COc1ccc(NC(=O)CSc2nncn3c2cc2oc(C)cc23)cc1OC,u,x,x,x,n,x
COc1ccccc1C1CN(Cc2cnn(C)c2C)Cc2ccccc2O1 (configuration not stated),x,n,x,x,x,x
CN(C)CCCC(=O)c1ccc2c(c1)OCO2,n,n,n,n,n,n
CN(C)c1ccc(C(=O)NNC(=O)c2ccc(Cl)cc2)cc1,n,n,n,n,n,n
COc1ccc(C(=O)CC(=O)C(=O)Nc2cc(C)ccc2C)cc1,n,n,10µM,n,n,7.1µM
CC(=O)O[C@H]1C2=C(C(=O)[C@H]3O[C@@H]31)[C@@H]1[C@@H]3[C@@H](C)OC=C4[C@H](O)[C@H]5O[C@@H]5C(=O)[C@]43C2O[C@H]1C,x,x,n[10 µM],x,x,n[10 µM]
C=CCNC(=S)NNC(=O)c1cccc(Br)c1,n,n,u,n,n,u
Cc1cccc(C)c1OCc1n[nH]c(=S)n1-c1ccccc1,n,n,u,n,n,1.3µM
Cc1cccc(/C=N/NC(=O)c2cc(C)nc3ccccc23)n1,n,n,u,x,n,11µM
O=C1OC(Nc2ncccn2)c2ccccc21 (configuration not stated),n,n,n,n,n,n
CCOC(=O)c1c(NC(=O)c2cc(=O)c3cc(Cl)ccc3o2)sc(C)c1C,n,n,x,n,n,x
Cc1cnc(-n2ncc(C(=O)NCCN3CCOCC3)c2C(C)C)nc1-c1ccc(F)cc1,x,n,x,x,x,x
O=C(Nc1ccccc1)c1cn2ccccc2n1,n,n,2.8µM,11µM,n,u
COc1ccc2c(c1)c1ncn(CCN3CCCC3)c(=O)c1n2C,n,n,n,n,n,u
C=CC[C@@H](CC(=O)N(CCO)Cc1ccccc1)C(=O)N[C@H](COC(=O)[C@H](CC=C)CC(=O)OC(C)(C)C)Cc1c[nH]c2ccccc12,u,22µM,x,u,n,x
CCNC(=O)Nc1ccc(Oc2ncnc(N)c2C=NOC)cc1Cl,x,x,x,n,x,x
Cc1ccc(NC(=S)/N=C(\N)Nc2nc(C)c3cc(C)c(C)cc3n2)cc1C,n,u,5µM,n,n,2.2µM
CCc1ccc2oc(-c3cc(N)ccc3O)nc2c1,n,n,4µM,n,n,2.5µM
COc1cccc(NC(=O)n2ncc3c(C)cccc32)c1,n,n,2.8µM,n,n,1.6µM
O=C(O)c1cccc(S(=O)(=O)Nc2ccc3c(c2)CCC3)c1,n,n,10µM,n,n,u
COc1ccc(-c2nc(CNC(=O)Nc3ccccc3)c(C)o2)cc1,n,n,x,n,n,x
Cc1cc(Nc2ccccc2)c2c([N+](=O)[O-])ccc(C)c2n1,n,n,35.5µM,n,n,u
CCc1ccc(OCC(O)CN2CCC(CN3C(=O)c4cccc5cccc(c45)C3=O)CC2)cc1 (configuration not stated),n,x,n,25.1µM,n,n
O=C(Nc1ccc2nc(-c3ccco3)c(-c3ccco3)nc2c1)N1CCCC1,u,x,x,x,n,x

# Screening results deposited in PubChem BioAssay by National Center for Advancing Translational Sciences (NCATS).
